Nrf2 block: blocks Nrf2 signaling | Potency, µM (doses to about 46 µM), for the others: top-dose activity change, negative = inhibition, actives largely listed as inhibitors | actives 2.1% (n = 360,000) | A549 ARE-Fluc reporter, luciferase luminescence, 18-24 h | AID 504444; note: potency is the fitted concentration of half-maximal effect; % is set by controls: 0 for no effect and ±100 for the full control effect; nearly all actives have a fitted effect of over 60% in size
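Quantitative HTS in A549 cells stably bearing an antioxidant response element-firefly luciferase construct. Inhibition of Nrf2-driven transcription was scored by luminescence after 18-24 h of compound exposure at 37 °C.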
A549 viability: A549 cytotoxicity, counter-screen for Nrf2 inhibitors; A549 ARE-Fluc cells, CellTiter-Fluor viability, 18-24 h; Potency, µM (doses to about 46 µM), without a hit: at the top dose activity change, negative = cytotoxicity, most hits filed as inhibitors; actives 0.16% (n = 390,000); AID 504648; note: potency is the fitted concentration of half-maximal effect; % is set by controls: 0 for no effect and ±100 for the full control effect
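A549 ARE-Fluc cells in 5% FBS OPTI-MEM, 5000 cells/well, rested 2 h then exposed to compounds in concentration-response for 18-24 h at 37 °C. Viability by CellTiter-Fluor fluorescence (Ex 405/Em 525) after 30 min; luciferase luminescence (BugLite, 15 min, RT) read afterwards.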
Nrf2 ARE act: activators of Nrf2 (ARE) signaling; AREc32 ARE-luciferase reporter (MCF7-derived line), luminescence, 24 h; Potency, µM (highest dose often 46.1 µM), inactives show top-dose activation, hits mostly activators; actives 0.31% (n = 410,000); AID 624171; note: potency is the fitted concentration of half-maximal effect; % of control where 0% means no effect; nearly all actives have a fitted effect of over 65% in size
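For detection, Steady-Glo was added and plates sat 30 min at RT; before that, AREc32_Fluc cells grown overnight in OPTI-MEM/5% FBS had been treated with 23 nL compound for 24 hr at 37 deg C.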
ALOX12 inh: inhibitors of human 12S-lipoxygenase ALOX12. P18054. purified 12hLO, xylenol orange hydroperoxide absorbance. Potency, µM (series often up to 108 µM), inactives show top-dose activity change, negative = inhibition, actives largely listed as inhibitors. actives 1.1% (n = 580,000); note: potency is the fitted concentration of half-maximal effect; % is set by controls: 0 for no effect and ±100 for the full control effect
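Hydroperoxide product was detected by ferrous iron/xylenol orange as the 573 to 405 nm absorbance ratio. Arachidonic acid at 40 uM (final) was turned over for 30 min at room temperature by 150 nM human 12hLO, pH 7.0 Hepes buffer, after 15 min compound preincubation.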
ERG-DNA inh: blocks human ERG Ets domain binding to DNA | P11308 | fluorescence polarization, His-ERG Ets domain / labelled DNA | Potency, µM (doses to about 76.9 µM), for the others: top-dose FP activity, negative = inhibition, hits mostly inhibitors | actives 0.028% (n = 370,000); active = well fitted inhibition curve with a large enough effect in the polarisation, with a control signal flat; inconclusive = small, poorly fitted or top-dose-only effect, or effect the other way, or a change in a side signal; inactive = no such curve, though single readings can be large or run the other way; the % refers to the polarisation;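 note: polarization taken with two DNA probes labelled with fluorescein and Texas red; potency is the fitted concentration of half-maximal effect; % of control where 0% means no effect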
Target sequence (P11308 whole entry, looked up, the tested form may be a part): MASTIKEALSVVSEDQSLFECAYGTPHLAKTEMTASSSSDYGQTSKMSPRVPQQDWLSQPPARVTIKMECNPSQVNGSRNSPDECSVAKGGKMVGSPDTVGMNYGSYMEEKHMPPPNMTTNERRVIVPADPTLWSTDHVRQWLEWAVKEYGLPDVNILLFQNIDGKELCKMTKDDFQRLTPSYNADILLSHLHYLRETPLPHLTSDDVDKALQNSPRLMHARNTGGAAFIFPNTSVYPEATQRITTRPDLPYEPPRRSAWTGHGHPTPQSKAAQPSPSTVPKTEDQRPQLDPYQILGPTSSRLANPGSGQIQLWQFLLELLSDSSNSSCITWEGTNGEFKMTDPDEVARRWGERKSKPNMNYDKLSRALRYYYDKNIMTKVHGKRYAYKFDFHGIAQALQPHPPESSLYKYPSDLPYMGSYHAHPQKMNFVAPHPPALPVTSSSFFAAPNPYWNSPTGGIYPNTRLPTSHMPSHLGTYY
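His-tagged ERG Ets domain (1 uM in the protein solution; 300mM KCl, 50mM Tris-HCl, 1mM EDTA, 1mM DTT, pH 7.5) received compound, then a probe mix of 5 nM fluorescein-DNA and 100nM Texas-615-DNA. Fluorescence polarization was read for both dyes.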
LDHA block: inhibitors of human lactate dehydrogenase A. activity change, % (values are at about 110 or 230 µM). purified LDHA, NADH/diaphorase-resazurin fluorescence; active compounds read low. actives 0.15% (n = 480,000); in the data active = activity change below about -30%; inconclusive = mostly about -25% to -30%;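 note: plate controls were DMSO wells for no effect and wells without enzyme for full effect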
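Remaining NADH was detected by diaphorase (0.133 mg/mL) converting 37 µM resazurin to fluorescent resorufin, read at 0 and 20 minutes. The preceding 5-minute room-temperature reaction used 2 nM LDHA, 0.2 mM sodium pyruvate and 0.06 mM NADH at pH 7.4.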
Active calls of the source: *; ? = inconclusive; . = not tested or not shown; [ ] = another dose, or the depositor's remark. The list is not random: actives were taken first. Their share in the collection is about 2.7%. Unless noted, calls come from the whole dose curve; as a rule, active = well fitted curve in the direction sought with a large enough effect; inconclusive = small, poorly fitted or top-dose-only effect, or another doubt; inactive = no such curve, though single readings can be large; an effect the other way counts as inactive or inconclusive.

SMILES	Nrf2 block	A549 viability	Nrf2 ARE act	ALOX12 inh	ERG-DNA inh	LDHA block
COc1ccc(Cl)cc1NC(=O)CSc1cn(CC(=O)N2CCCCCC2)c2ccccc12	26µM*	-7%	1%	-21%	6%	-11
Oc1ccc2ccccc2c1N=Nc1ccccc1F	28%	-7%	3.5µM*	18%	-3%	4
O=C(O)c1ccc(Nc2ncc([N+](=O)[O-])cc2[N+](=O)[O-])cc1	-13%	18µM*	4%	?	-7%	-14
CC(C)(C)c1ccc(-n2ncc3c2CCCC3NC(=O)C2=NNC(=O)CC2)cc1 (stereo not given)	8.2µM*	-19%	1%	10%	-16%	-2
O=S(=O)(c1ccccc1)N1CCC(O)(CSc2ccccc2)CC1	?	-11%	0%	3%	2%	-8
COc1cc(C=O)ccc1OCCCOc1ccccc1C(=O)O	8.2µM*	11%	-2%	88%	-8%	1
C[C@H](c1ccccc1)N1C[C@@H](COCc2ccccc2)Oc2cc(N3CCC[C@@H]3CO)ccc2S1(=O)=O	.	.	8%	-5%	.	-1
Cc1c(NC(=O)/C(C#N)=C/c2ccc(-c3ccc(Cl)cc3)o2)c(=O)n(-c2ccccc2)n1C	?	23µM*	10%	?	-6%	-3
C[C@H](CO)N1C[C@H](C)[C@@H](CN(C)Cc2ccc(Oc3ccccc3)cc2)Oc2c(NC(=O)C3CC3)cccc2C1=O	23µM*	-17%	-5%	?	2%	4
Cc1oc(-c2ccccc2)nc1C(=O)NCC(c1ccccc1)N1CCCC1 (stereo not given)	.	.	.	3%	.	8
Cc1ccc(NC(=O)CSc2ccccc2)cc1S(=O)(=O)N1CCOCC1	-6%	0%	-1%	-5%	-1%	2
COc1ccc(C(=S)N2CCN(c3ccccc3Cl)CC2)cc1OC	-16%	-3%	-1%	?	0%	-6
COc1ccc(C)cc1NC(=O)CCS(=O)(=O)c1cc2c3c(c1)CCN3C(=O)CC2	?	2%	1%	18µM*	-10%	-5
Oc1c(C(c2ccc(Br)cc2)N2CCOCC2)sc2nc(-c3ccco3)nn12 (stereo not given)	.	1%	0%	?	-20%	7
OCc1ccc(CN2C[C@H](O)C[C@H]2c2nc(-c3cccnc3)no2)o1	.	.	.	-4%[176 µM]	.	.
C=CCC[C@H](Cc1ccc(F)cc1)C(=O)OC[C@@H](NC(=O)[C@@H](CC=C)CC(=O)N(CCO)Cc1ccccc1)C(C)(C)C	3.3µM*	6.5µM*	-5%	-26%	1%	8
Cc1nc(SCC(=O)NN2C(=O)NC3(CCCCC3)C2=O)c2ccccc2n1	.	.	.	9%	.	-4
CCCN(CCC)Cc1cc(=O)oc2cc(C)c(Cl)cc12	.	.	7%	40µM*	.	-5
O=C(C1CCC(CNS(=O)(=O)c2cccc3nsnc23)CC1)N1CCN(c2ccccn2)CC1 (stereo not given)	21µM*	-5%	6%	-1%	2%	-3
Cc1ccc(CSc2nnc(SCC(=O)N/N=C/C=C/c3ccccc3[N+](=O)[O-])s2)cc1	?	12%	0%	-25%	3%	-7
N=c1c2c(n(Cc3ccc(Cl)cc3)c3c1CCC3)CCC2	?	-4%	0%	13%	5%	-3
COc1cccc(C(=O)N2CCC(c3nn(-c4ccc(Cl)cc4)c(=O)[nH]3)CC2)c1	.	.	.	35µM*	.	.
COc1ccc(NC(=S)NC(NC(=O)c2cccc(C)c2)C(Cl)(Cl)Cl)c([N+](=O)[O-])c1 (stereo not given)	?	-18%	0%	?	-1%	-7
Cc1ccc(CNC(=S)Nc2ccccc2Cl)cc1	.	.	.	45µM*	.	12
CC(=O)NC1CCCc2c1cnn2-c1ccc(C(C)(C)C)cc1 (stereo not given)	-24%	-8%	0%	17%	0%	-6
Cc1ccc(C)c(-n2nnnc2SCC(=O)NCCC2=CCCCC2)c1	18µM*	.	2%	-26%	-3%	-1
O=C(/C=C/c1ccc(Br)cc1)NC(=O)c1ccccc1O	6%	4%	?	10%	-2%	-4
Clc1ccc(-c2csc(=Nc3cccnc3)n2CCCn2ccnc2)cc1Cl	?	-8%	-1%	-5%	-4%	-8
